Among all 1,400 compounds or so, about 560 (40%) were called active.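 How the source made its calls: active means mean inhibition over duplicate tests at 10 µM above 50%; inactive means the rest.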 So high a share suggests a set chosen from earlier hits. The list shows a part of the results.
Assay: ASC/caspase-1 reporter retest in S. cerevisiae at one dose, specificity check for NALP1 project (AID 488857)
Details: S. cerevisiae ASC/Caspase-1, beta-galactosidase luminescence, 24 h; at 10 µM; stronger effect = higher value

SMILES	inhibition
COC(=O)c1cc(=O)n(-c2c(Cl)cc(C(F)(F)F)cc2Cl)[nH]1	34.8% (inactive)
CCOc1ccc(OCCCCn2ccnc2)cc1	54.8% (active)
CC[n+]1c(/C=C/N(C)c2ccccc2)n(-c2ccccc2)c2ccc(-c3nc4ccccc4s3)cc21	64.5% (active)
COc1cc(Cc2cnc(N)nc2N)cc(OC)c1OC	14.2% (inactive)
COc1ccc(/C=C(/C(=O)c2cccs2)N2C=CC=CC2=C(C#N)C#N)cc1	51.5% (active)
O=[N+]([O-])c1cccc(CNc2ccc3c(c2)CCC3)c1	59.6% (active)
O=C(Nc1cccnc1)Nc1ccc2c(c1)OCO2	43.5% (inactive)
CC1=CC(C)(C)Nc2ccc(OC(=O)C(C)N3C(=O)c4ccccc4C3=O)cc21 (centres undefined)	39.1% (inactive)
Cc1ccc(F)cc1NCC(=O)Nc1ccc(Br)cc1	41.2% (inactive)
CCOc1c(Cl)cc(CNCC(C)C)cc1OC	50% (active)
Nc1[nH]ncc1N=Nc1ccc(Cl)cc1	64.8% (active)
Cc1cc(C)n(CCOc2ccc(Cl)cc2Cl)n1	56.7% (active)
FC(F)Oc1ccc(/C=N/c2c(-c3ccc(OC(F)F)cc3)nc3n2CCS3)cc1	47.1% (inactive)
CNC(=O)c1nnsc1S(=O)c1ccc(Cl)cc1 (centres undefined)	78.5% (active)
CC(C)OC(=O)COc1ccc(-c2ccccc2)cc1	47.1% (inactive)
O=C1C=CCC(/C=C/c2ccccc2)O1 (centres undefined)	63% (active)
CCN(c1cccc(C)c1)S(=O)(=O)c1cccc(C(=O)O)c1	32.3% (inactive)
O=C1NC(c2ccccc2)Nc2c1sc(=S)n2-c1ccccc1 (centres undefined)	32.5% (inactive)
O=[N+]([O-])c1ccc(-n2nnnc2-c2ccccc2)cc1	19.9% (inactive)
COC(=O)c1ccccc1SC1CC(=O)N(c2ccccc2)C1=O (centres undefined)	49.2% (inactive)
CCN1CCN(c2cc3c(cc2F)c(=O)c(C(=O)O)cn3C2CC2)CC1	36.3% (inactive)
COC(=O)C(CCSC)NC(=O)Cn1ncc2c(=O)oc3ccccc3c21 (centres undefined)	42% (inactive)
O=C(CC1Sc2ncnn2C1=O)Nc1ccc(Br)cc1 (centres undefined)	33.6% (inactive)
CC(=O)N1CCCc2cc(S(=O)(=O)N3CCc4ccccc4C3)ccc21	45.2% (inactive)
CCOC(=O)C1(Cc2ccc(OC)cc2)CCN(C(=O)CCc2cnccn2)CC1	20.9% (inactive)
Cc1ccc(-c2cc(NC(=O)CSc3n[nH]c(N)n3)n(-c3ccccc3)n2)cc1	21.9% (inactive)

SMILES	inhibition
CN(C)c1ccc(N/C=C/C(=O)c2ccccc2)cc1	62.9% (active)
Cc1cccnc1NC(=O)c1ccccc1NC(=O)C(C)(C)C	41.2% (inactive)
O=C(OCCN1CCCCC1)c1cc2ccccc2o1	18.4% (inactive)
CC/C(=N\NC(=O)c1ccccc1Cl)c1ccc(Br)s1	38.1% (inactive)
O=C(CN(Cc1ccccc1)S(=O)(=O)c1ccc(S(=O)(=O)N2CCOCC2)cc1)Nc1ccccc1	36.3% (inactive)
O=C(NC(=O)N1CCN(c2ccc(F)cc2)CC1)c1ccccc1	53% (active)
CCCCN(C)CCC(=O)Nc1ccc(Cl)cc1	39.2% (inactive)
CCOc1oc(-c2ccc(OC)cc2)nc1C(F)(F)F	40.6% (inactive)
Cc1c(C(=O)N2CCOCC2)[nH]c2ccc(OCc3ccccc3)cc12	42.6% (inactive)
CCSc1nnc(-c2ccncc2)n1Cc1ccccc1	23.7% (inactive)
COc1ccccc1N1CCN(C(=O)CSc2ncnc3scc(-c4ccccc4)c23)CC1	44.1% (inactive)
COc1ccc(NCc2ccc([N+](=O)[O-])s2)cc1	30.4% (inactive)
CCN1c2ccccc2-c2nc3ccccc3n2C1c1cccs1 (centres undefined)	63.7% (active)
c1csc(C2Nc3ccccc3-c3nc4ccccc4n32)c1 (centres undefined)	64.8% (active)
Nc1nc(NCc2ccco2)nc(N2CCCCCC2)c1[N+](=O)[O-]	62.4% (active)
CCCC(=O)c1ccc(-c2ccccc2)cc1	57.2% (active)
COC(=O)c1c(NC(NC(=O)C(C)C)C(Cl)(Cl)Cl)sc2c1CCC2 (centres undefined)	33.2% (inactive)
Cc1cc(C=C2C(=O)c3ccccc3C2=O)c(C)n1C	37.7% (inactive)
CC(C)C(=O)Nc1ccc(Nc2ccccc2)cc1	68.2% (active)
COc1ccc(-c2[nH]ncc2CN2CCC(OCc3ccccn3)CC2)c(F)c1	21.9% (inactive)
Oc1c(I)cc(Cl)c2cccnc12	97.2% (active)
C(#Cc1ccc(C#CCN2CCCC2)cc1)CN1CCCC1	42.5% (inactive)
CC1CCCN(CCOCCOc2ccc(Br)cc2Cl)C1 (centres undefined)	59.5% (active)
CC1CCCN(c2nc(NCc3ccco3)nc(N)c2[N+](=O)[O-])C1 (centres undefined)	62% (active)
N=c1n(CC(=O)c2ccc([N+](=O)[O-])cc2)c2ccccc2n1Cc1ccccc1Cl	28.8% (inactive)
CC1Cc2ccccc2N1CC(=O)Nc1ccc2c(c1)OC(F)(F)O2 (centres undefined)	29.9% (inactive)

SMILES	inhibition
Cc1ccc(C(=O)c2no[n+]([O-])c2C(=O)c2ccc(C)cc2)cc1	77.2% (active)
Cc1oc(-c2ccccc2Cl)nc1CSc1nc2c(c(=O)[nH]1)CCC2	21.4% (inactive)
CS/C(=N\S(=O)(=O)c1cccs1)Nc1ccc(Br)cc1F	68.3% (active)
Cc1ccc(C(=O)/C=C/c2cn(CC(O)CN3CCOCC3)c3ccccc23)cc1 (centres undefined)	52.7% (active)
Cc1cc(=O)oc2cc(OCC(=O)N3CCN(C(=O)c4ccco4)CC3)ccc12	30.7% (inactive)
Cc1cccc(NC(=O)c2ccc(C3SCC(=O)N3CCc3ccccc3)cc2)c1C (centres undefined)	60.8% (active)
O=[N+]([O-])c1ccc(O)c2ncccc12	99% (active)
COc1ccccc1NC(=O)C1=C(C)NC(=O)NC1c1cccs1 (centres undefined)	32.2% (inactive)
O=C(CSCc1ccc(F)cc1)NCc1ccco1	47.5% (inactive)
COc1ccc2nc3oc(C(=O)Nc4ccc(OC)c(OC)c4)cc3cc2c1	36.3% (inactive)
c1ccc(-c2ccc(-c3cn4c(n3)CCC4)cc2)cc1	93.3% (active)
O=C(CSCc1cccc(Cl)c1)Nc1ccccc1-c1ccccc1	62.6% (active)
CC1=CCC2C(=O)N(Cc3ccccc3)C(=O)C2C1 (centres undefined)	33.4% (inactive)
c1ccc(-c2cccc(-c3ccccn3)n2)nc1	97.2% (active)
COc1ccc(C2=NN3C(=O)c4c(ccc(OC)c4OC)C3C2)cc1 (centres undefined)	50.4% (active)
CN1CCN(S(=O)(=O)c2ccc(NC(=S)NC(=O)C(C)(C)C)cc2)CC1	31.6% (inactive)
Cc1ccccc1OCC(=O)Nc1cccc(N(C)S(C)(=O)=O)c1	34.6% (inactive)
O=S(=O)(Nc1cccnc1)c1cccs1	25.8% (inactive)
CCN(CC)CCN1C(=O)c2ccccc2NC1c1ccc(N(C)C)cc1 (centres undefined)	31.9% (inactive)
N#Cc1ccc(Oc2nc(Nc3ccc(F)cc3)nc(N3CCCC3)n2)cc1	37.5% (inactive)
C=CCn1c(CNC(=O)c2cccs2)nnc1SCC(=O)Nc1ccc(C(=O)O)cc1	28.1% (inactive)
NCCS	58.8% (active)
CC(=O)c1ccc(NC(=O)/C=C/c2ccc(C)cc2)cc1	60.4% (active)
O=C(Cc1coc2cc3c(cc12)CCC3)NCC1(N2CCCCC2)CCCCC1	45% (inactive)
CCCc1nn(C)c(C(=O)Nc2cccc(C)c2)c1Cl	65.5% (active)
Oc1c(Cl)cc(Cl)c2c1NCCC2	64.7% (active)

SMILES	inhibition
O=[N+]([O-])c1ccc(-c2ccn[nH]2)o1	36% (inactive)
CCC(C)(C)NCC(=O)Nc1ccc(OC(F)(F)F)cc1	27.4% (inactive)
O=C(Nc1ccccc1)Nc1ccc(Br)cc1F	73.9% (active)
CCOc1ccc(/C=C/C(=O)c2ccccc2)cc1OC	55.5% (active)
COC(=O)C1(C(C[N+](=O)[O-])c2ccc(C)cc2)C(=O)NCC1c1ccco1 (centres undefined)	49% (inactive)
CCN(CC)CCCOc1ccc(Cl)c(Cl)c1	39.4% (inactive)
O=C(CCN1CCc2ccccc2C(c2ccccc2)C1)c1ccc2c(c1)OCCO2 (centres undefined)	24.4% (inactive)
COc1cc(/C=N/n2cnnc2)ccc1OCc1ccc(C)cc1	48.5% (inactive)
Cc1cc(OCCN2CCCC2)cc(C(C)C)c1	53.9% (active)
Cc1ccc(/C=N/NC(=O)c2ccc3nc[nH]c3c2)o1	47.4% (inactive)
Cc1c(Cl)c([N+](=O)[O-])nn1Cc1ccc(C(=O)N/N=C\c2ccccn2)o1	31.1% (inactive)
Cc1ccc(C(C)C)cc1OCCN1CCCC1	54.6% (active)
CCOC(=O)C1CCCCN1Cc1ccc(F)c(Br)c1 (centres undefined)	40.2% (inactive)
CCOc1ccc(S(=O)(=O)N2c3ccccc3CC2C)cc1 (centres undefined)	52.7% (active)
Cn1cc(S(=O)(=O)N2CCN(c3cccc(C(F)(F)F)c3)CC2)c(=O)n(C)c1=O	33.4% (inactive)
C1=CC2CC1CC2CN1CCN(Cc2ccccc2)CC1 (centres undefined)	48.8% (inactive)
O=C(/C=C/c1ccccn1)c1ccc(Br)cc1O	85.5% (active)
Cc1ccc(NC(=O)/C=C\C(=O)NCC(=O)O)cc1C	39% (inactive)
CCN(C(=O)c1ccco1)c1nnc(-c2ccc(OC)cc2)s1	51% (active)
COc1ccc(C(=O)NCc2ccccc2)cc1S(=O)(=O)N1CCCc2ccccc21	39% (inactive)
O=C(Nc1nccs1)c1sc2ccccc2c1Cl	80.7% (active)
O=C(CN1CCOCC1)Nc1ccccc1Sc1ccc(Cl)cc1	28.6% (inactive)
O=C(O)CC(Cn1cnnn1)c1ccccc1 (centres undefined)	29.3% (inactive)
Cc1ccc2sc(N(CCCN(C)C)C(=O)CCS(=O)(=O)c3ccccc3)nc2c1C	92.2% (active)
COc1ccc(NC(=O)c2sc(N3CCOCC3)nc2-c2ccccc2)c(OC)c1	57.7% (active)
CC(C)NCCCCOc1cccc(Br)c1	45.5% (inactive)

— PubChem BioAssay AID488857 (Sanford-Burnham Center for Chemical Genomics, 2010)
